Our source for the GFP signal change (wild-type ribosome), OD600 change and RFP signal change values is PubChem BioAssay AID720706 (Broad Institute, 2013).

Out of some 350,000 compounds screened, about 5,500 (1.6%) were called active.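 Rule for the calls: active = significant combined selectivity score with lowered wild-type GFP, culture density cut under 30%, mutant RFP and density less affected; inactive = any of these conditions unmet.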 The list comes from a sample in which actives are over-represented; it also holds similar structures and randomly drawn compounds.

This assay can be described thus: reduced GFP signal of wild-type E. coli, primary screen, bacterial rRNA inhibitor project, GFP/RFP fluorescence, OD600, single point (AID 720706). The conditions noted are these: E. coli WT GFP vs humanized-ribosome RFP mutants, 24 h; GFP signal change (wild-type ribosome): stronger effect = lower value, DMSO median 0, no signal -100; OD600 change: measured here: OD600 growth, DMSO median 0, no signal -100; RFP signal change: measured here: RFP humanized mutant strains, DMSO median 0, no signal -100, concentration not given here.
In the case of `COC(=O)C1=C(C)N(Cc2cccc(C(F)(F)F)c2)C(=NCc2ccccc2)NC1c1ccc(Cl)cc1` (stereo unspecified), the GFP signal change (wild-type ribosome) was -51.5% (inactive), the OD600 change was found to be -79.1% and the RFP signal change is -15.9%.

Take `C[C@@H]1CN([C@H](C)CO)C(=O)c2cc(NS(=O)(=O)c3ccc(F)cc3)ccc2O[C@@H]1CN(C)S(C)(=O)=O`: the GFP signal change (wild-type ribosome) was 3.23% (inactive), the OD600 change was determined as 5.12% and the RFP signal change was -0.699%.

`CC[C@]1(C(=O)OC)[C@H]2C(=O)N(Cc3ccccc3)C(=O)[C@H]2[C@H]2CN=C(SCc3ccccc3)N21`: the GFP signal change (wild-type ribosome) is -30.1% (inactive), the OD600 change was -42.8% and the RFP signal change worked out at -8.47%.

For `CN1c2ccc(Br)cc2[C@@H]2[C@@H](CCN2C(=O)C2CCCC2)[C@H]1CO`, the GFP signal change (wild-type ribosome) was -37% (inactive), the OD600 change was -68.3% and the RFP signal change is 0.745%.

Consider `COc1cc(/C=C/C(=O)OCC(=O)c2ccccc2)cc(OC)c1OC`, for which the GFP signal change (wild-type ribosome) is -32.8% (inactive), the OD600 change was -28.1% and the RFP signal change is -5.92%.

As to `COc1ccccc1OCCCC(=O)Nc1ccc2c(c1)OCCO2`, the GFP signal change (wild-type ribosome) is -2.92% (inactive), the OD600 change came to -5.58% and the RFP signal change is -2.87%.

For `COCC#Cc1cnc2c(c1)C(=O)N([C@H](C)CO)C[C@@H](C)[C@@H](CN(C)Cc1ccccc1F)O2`, the GFP signal change (wild-type ribosome) is 4.01% (inactive), the OD600 change was 9.71% and the RFP signal change is -0.92%.

In the case of `CCCOc1ccc(NC(=O)CC2C(=O)N(C)C(=S)N2Cc2ccc3c(c2)OCO3)cc1` (stereo unspecified), the GFP signal change (wild-type ribosome) was -21.2% (active), the OD600 change is -17.1% and the RFP signal change was 1.22%.

Consider `CCOc1cc(NS(=O)(=O)c2ccc(OC)cc2)c(OCC)cc1NC(C)=O`, for which the GFP signal change (wild-type ribosome) is 12.2% (inactive), the OD600 change stood at 0.765% and the RFP signal change was 1.03%.

On to `Cc1noc(C)c1COc1ccc(C(=O)NCCOc2ccccc2)cc1`, for which the GFP signal change (wild-type ribosome) was -5.24% (inactive), the OD600 change amounted to -2.29% and the RFP signal change amounted to -0.784%.

Consider `O=C(NCCc1ccccc1)c1c[nH]c2ccc(F)cc2c1=O`, for which the GFP signal change (wild-type ribosome) was -31.8% (active), the OD600 change was -19.6% and the RFP signal change was determined as -3.4%.

With `Fc1cccc(Cl)c1CSc1ccc(-c2ccco2)nn1`, the GFP signal change (wild-type ribosome) is -21.1% (active), the OD600 change is -7.59% and the RFP signal change was 0.773%.

Consider `CO[C@@H]1CN(C)C(=O)c2ccc(NS(=O)(=O)c3ccc(Cl)cc3)cc2OC[C@@H](C)N(C)C[C@@H]1C`, for which the GFP signal change (wild-type ribosome) was -0.718% (inactive), the OD600 change is 1.84% and the RFP signal change was -0.00025%.

For `CN(c1cccc(NC(=O)c2ccc(CN3CCc4ccccc4C3)cc2)c1)S(C)(=O)=O`, the GFP signal change (wild-type ribosome) was -21.5% (active), the OD600 change is -11.3% and the RFP signal change was -3.92%.

As to `CN(C)CC#Cc1ccc([C@@H]2[C@H](CO)N3CCCCN(C(=O)NC4CCCC4)C[C@@H]23)cc1`, the GFP signal change (wild-type ribosome) is 5.92% (inactive), the OD600 change came to 4.22% and the RFP signal change is 0.0255%.

In the case of `C[C@H]1CN([C@@H](C)CO)C(=O)c2c(c3ccccc3n2C)-c2ccccc2CO[C@@H]1CN(C)CC1CCCCC1`, the GFP signal change (wild-type ribosome) is -7.33% (inactive), the OD600 change is -38.8% and the RFP signal change is 12.5%.

Take `CC(C)NC(=O)N(C)C[C@H]1Oc2ccc(N)cc2C(=O)N(C)C[C@@H]1C`: the GFP signal change (wild-type ribosome) is 0.734% (inactive), the OD600 change came out at 6.88% and the RFP signal change turned out to be -0.42%.

As for `O=C(Nc1ccc(C(F)(F)F)cc1)c1cccc(-n2cnnn2)c1`, the GFP signal change (wild-type ribosome) was -24.6% (active), the OD600 change was -17.2% and the RFP signal change was determined as -9.02%.

`C[C@@H](O)C#Cc1ccc([C@H]2[C@H]3CN(C(=O)c4ccc5c(c4)OCO5)CCCCN3[C@H]2CO)cc1`: the GFP signal change (wild-type ribosome) is 3.47% (inactive), the OD600 change turned out to be -9% and the RFP signal change was determined as 2.17%.

For the compound `O=C(NC(=S)NC1CCS(=O)(=O)C1)c1cccc([N+](=O)[O-])c1` (stereo unspecified), the GFP signal change (wild-type ribosome) was 3.91% (inactive), the OD600 change is 8.03% and the RFP signal change was -1.87%.

In the case of `Cc1n[nH]c(=O)nc1N/N=C/c1cccs1`, the GFP signal change (wild-type ribosome) is 12.5% (inactive), the OD600 change is -10.6% and the RFP signal change is 3.52%.

On to `CS(=O)(=O)N1CCCCN2[C@@H](CO)[C@@H](c3ccc(Br)cc3)[C@@H]2C1`, for which the GFP signal change (wild-type ribosome) is 5.32% (inactive), the OD600 change is 1.18% and the RFP signal change was determined as 3.67%.

On to `CCOC(=O)C1(CCOc2ccccc2)CCN(Cc2cc(OC)cc(OC)c2)CC1`, for which the GFP signal change (wild-type ribosome) is -33.8% (active), the OD600 change is -25.8% and the RFP signal change turned out to be -6.01%.

Take `Cc1ccc(-c2cnc3c(c2)C(=O)N([C@H](C)CO)C[C@H](C)[C@@H](CN(C)S(C)(=O)=O)O3)cc1`: the GFP signal change (wild-type ribosome) is 2.09% (inactive), the OD600 change came out at 1.04% and the RFP signal change is 1.43%.

With `Cc1onc(-c2c(Cl)cccc2Cl)c1C(=O)NNC(=O)c1c(-c2c(Cl)cccc2Cl)noc1C`, the GFP signal change (wild-type ribosome) was -35.2% (active), the OD600 change is -26.9% and the RFP signal change came out at 1.07%.

With `Cc1nn(-c2ccccc2)c(Cl)c1/C=N/NC(=O)c1nn(C)cc1[N+](=O)[O-]`, the GFP signal change (wild-type ribosome) was -30.3% (active), the OD600 change was 4.85% and the RFP signal change was 0.73%.

As to `C[C@@H]1CN([C@@H](C)CO)S(=O)(=O)c2ccc(C#CCN(C)C)cc2O[C@@H]1CN(C)S(=O)(=O)c1cccc(F)c1`, the GFP signal change (wild-type ribosome) is -0.828% (inactive), the OD600 change was determined as -6.54% and the RFP signal change is 0.409%.

Consider `C[C@H]1CN([C@@H](C)CO)C(=O)c2cc(C3=CCCC3)cnc2O[C@H]1CN(C)C(=O)Nc1ccc(F)cc1`, for which the GFP signal change (wild-type ribosome) was -0.884% (inactive), the OD600 change was determined as 7.11% and the RFP signal change worked out at -0.613%.

As for `Cc1ccc(S(=O)(=O)N2CCN(C(=O)c3cccs3)CC2)cc1`, the GFP signal change (wild-type ribosome) was 0.592% (inactive), the OD600 change was -2.53% and the RFP signal change is -0.742%.

Regarding `CCC(=O)N1CCC2(CC1)CN(Cc1ccc(Cl)cc1)[C@@H](CO)c1[nH]c3cc(OC)ccc3c12`, the GFP signal change (wild-type ribosome) was 0.255% (inactive), the OD600 change is -3.27% and the RFP signal change is 4.57%.

Take `O=C(C[C@@H]1CC[C@@H](NC(=O)Nc2ccc(F)cc2)[C@H](CO)O1)NCCN1CCCC1`: the GFP signal change (wild-type ribosome) is 0.52% (inactive), the OD600 change was 4.7% and the RFP signal change was -1.57%.

With `CN1C(=O)c2cc(NC(=O)C3CCC3)ccc2OC[C@@H]2O[C@@H](CC(=O)NCCc3ccncc3)CC[C@H]21`, the GFP signal change (wild-type ribosome) is 5.03% (inactive), the OD600 change was 10.1% and the RFP signal change was -1.17%.

For `C[C@@H]1CN([C@@H](C)CO)C(=O)Cc2cc(NC(=O)Nc3ccc(C(F)(F)F)cc3)ccc2O[C@H]1CN(C)Cc1ccc(C(=O)O)cc1`, the GFP signal change (wild-type ribosome) was -4.09% (inactive), the OD600 change worked out at -39.2% and the RFP signal change was -9.85%.

For the compound `C[C@H](CO)N1C[C@H](C)[C@H](CN(C)Cc2ccc(C(=O)Nc3ccccc3N)cc2)Oc2ccc(NC(=O)Nc3ccccc3)cc2CC1=O`, the GFP signal change (wild-type ribosome) is -24.5% (inactive), the OD600 change was -22.3% and the RFP signal change was 1.58%.

For the compound `C[C@@H]1CCCCO[C@@H](CN(C)S(=O)(=O)c2cccs2)[C@H](C)CN([C@H](C)CO)C(=O)c2cc(NC(=O)CCCN(C)C)ccc2O1`, the GFP signal change (wild-type ribosome) is 0.863% (inactive), the OD600 change is 4.81% and the RFP signal change was -0.962%.

Take `CCc1nc(N2CCN(C(C)=O)CC2)c2c3c(sc2n1)CCCC3`: the GFP signal change (wild-type ribosome) is -24.3% (inactive), the OD600 change stood at -27.4% and the RFP signal change is -2.91%.

As to `O=C(N[C@H]1CC[C@@H](CCNS(=O)(=O)Cc2ccccc2)O[C@H]1CO)c1ccccc1F`, the GFP signal change (wild-type ribosome) was 1.77% (inactive), the OD600 change turned out to be 2.62% and the RFP signal change is 1.25%.

With `C[C@@H]1CCCCO[C@H](CN(C)C)[C@H](C)CN([C@@H](C)CO)C(=O)c2cc(NS(=O)(=O)c3cn(C)cn3)ccc2O1`, the GFP signal change (wild-type ribosome) is 3.31% (inactive), the OD600 change is 6.19% and the RFP signal change was -1.01%.

Take `O=C(/C=C/c1cn(-c2ccccc2)nc1-c1ccc2c(c1)OCCO2)NCCCN1CCOCC1`: the GFP signal change (wild-type ribosome) is -59.2% (inactive), the OD600 change came out at -80.4% and the RFP signal change was determined as -18.1%.

Take `CCn1c(SCC(=O)Nc2cc(C)c(Cl)cc2OC)nnc1-c1ccco1`: the GFP signal change (wild-type ribosome) is -38.4% (inactive), the OD600 change amounted to -53.5% and the RFP signal change was -9.88%.

For the compound `Cc1ccc(NC(=S)NC(NC(=O)Cc2cccc3ccccc23)C(Cl)(Cl)Cl)cc1` (stereo unspecified), the GFP signal change (wild-type ribosome) was 2.41% (inactive), the OD600 change stood at 7.34% and the RFP signal change was 6.73%.

In the case of `Cc1ccccc1OS(=O)(=O)c1cccc([N+](=O)[O-])c1`, the GFP signal change (wild-type ribosome) is -22.9% (active), the OD600 change is -15.1% and the RFP signal change was -4.54%.
